# Screens deposited in PubChem by National Center for Advancing Translational Sciences (NCATS).
# Sampled rows, rich in hits. Any-hit rate of the full collection: about 14%.
# Lassa entry inh – inhibitors of Lassa virus binding or cell entry; Lassa virus pseudotype entry inhibition, cell reporter; Potency, µM (titrated, usually from 37.9 µM), without a hit: at the top dose activity change, negative = inhibition, most hits filed as inhibitors; 300,000 tested, 1.2% active; calls by dose curve; tested in HEK293 cells; also: potency is read from the fitted curve at half-maximal effect; nearly all actives have a fitted effect of over 50% in size
# HCMV antiviral – blocks human cytomegalovirus replication | HFF cells, HCMV-luciferase reporter, 72 h; stronger effect = lower value | activity change, negative = inhibition, % at 57.5 µM | 410,000 tested, 4.5% active; in the data active = activity change below about -60%; inconclusive = no clear call, values can overlap the other calls; inactive = above about -39%
#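 HFF cells seeded 16 h at 37C, treated with compounds, infected with luciferase-reporter HCMV at MOI 1 PFU/cell; luciferase read at 72 h post infection, normalized to buffer-only and Salinomycin controls.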
# Pf growth 96h – P. falciparum growth inhibition at 96 hour, primary screen for plastid delayed-death inhibitors | 320,000 tested, 6.9% active | Potency, µM (top dose mostly 28.7 µM), for the others: at the top dose activity change, negative = inhibition, hits mostly inhibitors | P. falciparum luciferase reporter growth, 96 h; also: potency is read from the fitted curve at half-maximal effect
#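 Two-generation exposure (96 h) targets delayed-death phenotype. Reporter parasites carrying integrated firefly luciferase, in red cells at 2% hematocrit and 0.05% parasitemia final, kept at 37 C, 5% CO2; luminescence loss indicates inhibition.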
# HCV inh – inhibitors of hepatitis C virus infection. Huh7.5.1 HCVcc-Cre infection, luciferase reporter, 44 h. Potency, µM (doses to about 41.8 µM), inactives show top-dose activity change, negative = inhibition, hits mostly inhibitors. 340,000 tested, 3.4% active; also: potency is read from the fitted curve at half-maximal effect
#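 Whole-lifecycle infectious HCVcc-Cre system; cells 1,000/well, compound then virus (~0.5 moi) added 4 h after plating, 44 h culture. Luciferase read 15 sec following 15 min substrate incubation, room temp.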
# Pf growth 48h – P. falciparum growth inhibition at 48 hours (one generation); P. falciparum luciferase growth in erythrocytes, 48 h; Potency, µM (doses to about 28.7 µM), for the others: top-dose activity change, negative = inhibition, hits mostly inhibitors; 310,000 tested, 5.9% active; AID 504832; also: potency is read from the fitted curve at half-maximal effect
#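 Read-out is firefly luciferase luminescence from an integrated reporter in P. falciparum, so falling signal marks reduced parasite growth. Infected erythrocytes were at 2% hematocrit and 0.1% parasitemia (final) in Albumax-supplemented RPMI 1640.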
# Marburg entry inh – blocks Marburg virus binding to or entry into cells | Marburg virus pseudotyped entry inhibition, cell reporter | Potency, µM (titrated, usually from 37.8 µM), inactives show top-dose activity change, negative = inhibition, actives largely listed as inhibitors | 300,000 tested, 1.8% active | AID 540276; calls by dose curve; tested in HEK293 cells; also: potency is read from the fitted curve at half-maximal effect
# Numbers without * were called inactive; ? = inconclusive; nt = no result shown; ! = not active in a repeat; [ ] = another dose, or the depositor's remark. Unless noted, calls follow the shape of the dose curve; as a rule, active = well fitted inhibition curve with a large enough effect; inconclusive = small, poorly fitted or top-dose-only effect, or another doubt; inactive = no such curve, though single readings can be large or run the other way. % is scaled to controls: 0 for no effect and ±100 for the full control effect.
SMILES,Lassa entry inh,HCMV antiviral,Pf growth 96h,HCV inh,Pf growth 48h,Marburg entry inh
CC(=O)Nc1ccc(/C(C)=N/Nc2nc(Nc3ccccc3)nc(N3CCOCC3)n2)cc1,?,35,26%,?,2.1µM*,?
COc1ccccc1NC(=O)CSC1=Nc2ccccc2N=C(c2ccc(F)cc2)C1,8%[46.1 µM],45,nt,nt,nt,nt
CCOC(=O)c1c(S(=O)(=O)N2CCCC(C(=O)Nc3ccc(OCC)cc3)C2)c(C)n(C)c1C (stereo unspecified),22%[46.1 µM],14,nt,nt,nt,nt
COC(=O)C[C@H]1CC[C@@H](NC(=O)C2CC2)[C@@H](CO)O1,nt,-3,nt,nt,nt,nt
C[N+](C)(C)Cc1ccccc1,-2%,-13,1µM*,1%[8.37 µM],?,11%
N=c1c(C(=O)NCCc2ccccc2)cc2c(=O)n3ccccc3nc2n1CCCN1CCOCC1,?,-17,?,?,2.1µM*,7.1µM*
CC(=O)c1ccc(NC(=O)[C@@H]2CCCN2C(=O)OC(C)(C)C)cc1,?,29,62%,22%,58%,?
Cc1cnc(C(=O)NCCc2ccc(S(=O)(=O)NC(=O)NC3CCCCC3)cc2)cn1,-1%,20,6.7µM*!,0%[8.37 µM],-17%,?
OC(c1ccc(F)cc1)c1nc(-c2ccc(Cl)cc2)cs1 (stereo unspecified),nt,-66*,nt,nt,nt,nt
O=C(Nc1cccc(Cl)c1)Nc1ccccc1-n1ccnc1,1%,31,12µM*,12%,?,0%[46.1 µM]
O=C(O)c1ccc(-c2cccc([N+](=O)[O-])c2)o1,nt,-30,7%,16%,18%,nt
COCCNC(=O)c1ccc2nc(CCc3ccccc3)oc2c1,?,48,nt,nt,nt,nt
COc1cccc(/C=N/Nc2ccccc2C(=O)O)c1O,nt,-80*,25%,16%,195%,nt
CCOc1ccc(C(=O)Nc2ccc(S(=O)(=O)N(Cc3ccccc3)c3ccccc3)cc2)cc1,-25%[46.1 µM],-61*,nt,nt,nt,?
CCN1CCN(Cc2nc3cc(NC(=O)c4cccc([N+](=O)[O-])c4)ccc3n2CC)CC1,12%[46.1 µM],0,nt,nt,nt,?
CN([C@@H](C(=O)OC(C)(C)C)c1ccccc1)S(=O)(=O)c1cccc(S(=O)(=O)N(C)[C@@H](C(=O)OC(C)(C)C)c2ccccc2)c1,nt,?,2.1µM*,15%,?,nt
Cc1cc(O)cc(C)c1NS(=O)(=O)c1ccc2ccccc2c1,nt,-83*,?,-28%,7%,nt
O=C(Cn1c(=O)ccc2cc(S(=O)(=O)N3CCCC3)ccc21)Nc1ccc(Cl)cc1,-27%[46.1 µM],11,nt,nt,nt,nt
Cc1nc(-c2ccccc2)sc1CCNC(=O)C(=O)Nc1ccc(F)c(Cl)c1,3%[46.1 µM],-1,nt,nt,nt,nt
CCc1c(C)c2ccc(OCC(=O)N(C)C)c(C)c2oc1=O,5%,1,?,-22%,4%,7%
CC(=O)Nc1ccc(NC(=O)c2ccc(COc3ccc(Cl)cc3Cl)o2)cc1,1%[46.1 µM],-23,nt,nt,nt,?
COc1cc([N+](=O)[O-])ccc1NC(=O)Cc1ccc(F)cc1,-11%,-7,58%,-6%,12%,-29%
CCc1ccc(S(=O)(=O)c2nnn(-c3ccc(F)cc3)c2N)cc1,-10%[46.1 µM],-23,nt,nt,nt,?
CN(C)c1ccc(/C=C/c2cc[n+]([O-])cc2)cc1,nt,nt,2.1µM*,nt,66%,-7%
Cc1cnc(C(=O)N2CCN(S(=O)(=O)c3ccc4ccccc4c3)CC2)cn1,-22%,41,9.3µM*,-26%,nt,14%
SMILES,Lassa entry inh,HCMV antiviral,Pf growth 96h,HCV inh,Pf growth 48h,Marburg entry inh
COCCCN(C(=O)CCOc1ccccc1C)c1c(N)n(Cc2ccccc2)c(=O)[nH]c1=O,-15%,-14,?,13%,13µM*,-16%[46.1 µM]
COc1ccccc1C(=O)NC(=O)COC(=O)c1ccc([N+](=O)[O-])cc1Cl,10%,-8,97%,-19%,5%,?
O=C(NCc1cccc(Cl)c1)C1CCN(c2nn3cc(-c4ccc(F)cc4)nc3s2)CC1,24%[46.1 µM],16,nt,nt,nt,nt
CCC(O)(CC)C(=O)NN(C(=O)CCl)c1ccccc1,-27%,-94*,5.2µM*,-13%,?,?
Cc1ccnc(NS(=O)(=O)c2ccc(-n3cccn3)cc2)c1,nt,22,10µM*,7%,47%,nt
Cc1nn(C(C)C(=O)N2CCN(c3ccccn3)CC2)c(=O)c2cc3occc3n12 (stereo unspecified),2%,21,84%,9%,10%,-2%
Cc1ccc(C(=O)NCCn2c(C)cc3ccccc32)cc1C,?,-69*,nt,nt,nt,?
CCOC(=O)N1CCN(c2nc3ccccc3nc2C(C#N)C(=O)NCCc2ccccc2)CC1 (stereo unspecified),2%,-17,?,3%,7.4µM*,7%
Cc1ccc(-n2cc(CNCCN3CCOC3=O)c(-c3cccc(C)c3)n2)cc1,?,-5,-30%,-6%,42%,?
O=C(Nc1ccnn1C1CCN(Cc2cccc(O)c2)CC1)C1CCCC1,-5%,-22,-6%,6%,12%,26%
COc1ccc(Cl)cc1NC(=O)c1cccc(-n2cnnn2)c1,-4%,-63*,17%,10µM*,10%,-15%
CCOC(=O)c1ccc(NC(=O)Cn2nc(SC)c(S(=O)(=O)c3ccc(Cl)cc3)c2N)cc1,?,-104*,nt,nt,nt,?
NC(=O)c1cn(-c2ccccc2)nc1-c1cccnc1,-17%,-22,18%,8%,14%,6%
Cc1ccc(NC(=O)CC2Oc3ccccc3NC2=O)cc1C (stereo unspecified),nt,175,nt,nt,nt,3%[46.1 µM]
CCCC(=O)OCCNC(=O)c1cc2ccccc2oc1=O,0%,15,nt,6%,10%,8%[46.1 µM]
Cc1nn(-c2ccccc2)c2sc(C(=O)Nc3cccc(O)c3)cc12,?,-31,nt,nt,nt,-44%[46.1 µM]
Cc1ccc(Nc2nc(CSc3nnc(-c4cccnc4)n3-c3ccccc3C)cs2)cc1,?,4,?,32µM*,-21%,?
OC(COc1ccc(Cl)cc1)CN1CCN(c2ccccn2)CC1 (stereo unspecified),13%,?,nt,?,nt,?
COC(=O)[C@]1(C=C2c3ccccc3C[C@H](OC)[C@@H]2C)[C@@H]2CC=C[C@@H]21,nt,nt,nt,nt,nt,-8%[14.2 µM]
